# Reference: PubChem BioAssay (NCATS)
# Inconclusive results are not listed. Where a call stands in place of a potency, no number is given. Calls of active or inactive are those of the source. Calls follow the shape of the dose curve; as a rule, active = well fitted curve in the direction sought with a large enough effect; inconclusive = small, poorly fitted or top-dose-only effect, or another doubt; inactive = no such curve, though single readings can be large; an effect the other way counts as inactive or inconclusive.
# Columns and labels:
# [1] = test system: Zika virus NS2B-NS3 protease (linked construct); test: Primary screen NINDS Rhodamine qHTS for Zika virus inhibitors (AID 1347160); also: nearly all actives have a fitted effect of over 55% in size; also: potency is read from the fitted curve at half-maximal effect
# Method in brief: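 Kinetic fluorescence (Ex 480 nm, Em 540 nm) over 15 min with 1.5 microM Rhodamine110 peptide and 25 nM linked protease.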
# [2] = test system: Zika virus NS2B-NS3 protease (unlinked complex); test: Primary screen GU Rhodamine qHTS for Zika virus inhibitors: Unlinked NS2B-NS3 protease assay (AID 1347159); also: nearly all actives have a fitted effect of over 60% in size; also: potency is read from the fitted curve at half-maximal effect
# Method in brief: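 A qHTS format was used, with compound concentrations ranging up to 114 microM. Each compound was preincubated with 25 nM NS2B-NS3 protease, and the substrate was then added at 1.5 microM. Curves were fitted with a 4-parameter Hill model.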
# [3] = Vero cells viability qHTS for Zika virus inhibitors (AID 1347167)
# Excerpt: Avindra Nath, Ph.D., National Institute of Neurological Disorders and Stroke (NINDS), Bethesda, MD
# Radhakrishnan Padmanabhan, Ph.D., Georgetown University (GU), Washington D.C.
# Zika Virus causes congenital defects, including microcephaly and is associated with Guillain-Barre syndrome, eningoencephalitis and myelitis in infected adult. […] Using a target-based approach, we hope to establish a screening paradigm to uncover novel, cell-active NS2B-NS3 protease (Zika Virus) specific inhibitors from NCATS' collection of small molecules using qHTS.
# Four assay panel was created to identify potential Zika Virus inhibitors. Namely, (1) GU unlinked NS2B-NS3 AMC tagged protease qHTS, (2) GU unlinked NS2B-NS3 Rhodamine tagged protease qHTS, (3) NINDS linked NS2B-NS3 AMC tagged protease qHTS, (4) NINDS linked NS2B-NS3 Rhodamine tagged protease qHTS. Identified inhibitors were screened against the Vero and HepG2 cell viability assays using CellTiter Glo to exclude cytotoxic compounds.
# Early Translation Branch (ETB)
# National Center for Advancing Translational Sciences (NCATS), Rockville, MD
# National Institute of Health (NIH), Bethesda, Maryland
# Vero and HepG2 Cell Viability Assay:
# Vero and HepG2 cell cytotoxicity were determined using a luminescent readout with CellTiter Glo reagent (Promega, Madison, WI), which is based on measuring the ATP content within cells. Briefly, 4 microL of Vero or HepG2 cells at 2.5 x 10^5 cells/mL in DMEM containing 4% FBS were dispensed into 1536-well solid bottom tissue treated white plate using a Multidrop Combi dispenser (Thermo Scientific). Plates were incubated at 37 degrees C, 95% humidity, and 5% CO2 overnight to allow for cell attachment. Compounds were dissolved in DMSO at different concentrations and transferred via pintool (Wako Automation), for a final concentration of 0.029 µM - 57 microM. Plates were again incubated for 24 to 48 hours, followed by a 2 microL addition of CellTiter Glo. Finally, plates were incubated for 30 minutes at 37 degrees C and 5% CO2 before being read on a ViewLux (Perkin Elmer) for luminescence.
# [4] = HepG2 cells viability qHTS for Zika virus inhibitors (AID 1347168); also: potency is read from the fitted curve at half-maximal effect
# Method in brief: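 Counter-screen for cytotoxicity of hits from NS2B-NS3 protease qHTS. Overnight-attached cells (2.5 x 10^5 cells/mL, DMEM/4% FBS) were dosed in titration, incubated 24 to 48 hours, then assayed by CellTiter Glo.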
# [5] = Tertiary RLuc qRT-PCR qHTS assay for Zika virus inhibitors (AID 1347169); also: top concentration of the series differs between compounds; nearly all actives have a fitted effect of over 55% in size
# Method in brief: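 Vero, 1,000 cells/well, o/n 37 C; cpd pinned in DMSO; ZIKV-RLuc Cambodian, MOI 1-2, 48-72 h 37 C; live-cell RLuc substrate, lum read at 1-1.5 h.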
# [6] = target: Lysine-specific demethylase 5B (Homo sapiens) (UniProt Q9UGL1); test: Optimization screen for KDM5B Histone Demethylases FDH coupled qHTS against the LOPAC library (AID 1347166)
# Sequence of Lysine-specific demethylase 5B (Homo sapiens) (Q9UGL1 whole entry, looked up): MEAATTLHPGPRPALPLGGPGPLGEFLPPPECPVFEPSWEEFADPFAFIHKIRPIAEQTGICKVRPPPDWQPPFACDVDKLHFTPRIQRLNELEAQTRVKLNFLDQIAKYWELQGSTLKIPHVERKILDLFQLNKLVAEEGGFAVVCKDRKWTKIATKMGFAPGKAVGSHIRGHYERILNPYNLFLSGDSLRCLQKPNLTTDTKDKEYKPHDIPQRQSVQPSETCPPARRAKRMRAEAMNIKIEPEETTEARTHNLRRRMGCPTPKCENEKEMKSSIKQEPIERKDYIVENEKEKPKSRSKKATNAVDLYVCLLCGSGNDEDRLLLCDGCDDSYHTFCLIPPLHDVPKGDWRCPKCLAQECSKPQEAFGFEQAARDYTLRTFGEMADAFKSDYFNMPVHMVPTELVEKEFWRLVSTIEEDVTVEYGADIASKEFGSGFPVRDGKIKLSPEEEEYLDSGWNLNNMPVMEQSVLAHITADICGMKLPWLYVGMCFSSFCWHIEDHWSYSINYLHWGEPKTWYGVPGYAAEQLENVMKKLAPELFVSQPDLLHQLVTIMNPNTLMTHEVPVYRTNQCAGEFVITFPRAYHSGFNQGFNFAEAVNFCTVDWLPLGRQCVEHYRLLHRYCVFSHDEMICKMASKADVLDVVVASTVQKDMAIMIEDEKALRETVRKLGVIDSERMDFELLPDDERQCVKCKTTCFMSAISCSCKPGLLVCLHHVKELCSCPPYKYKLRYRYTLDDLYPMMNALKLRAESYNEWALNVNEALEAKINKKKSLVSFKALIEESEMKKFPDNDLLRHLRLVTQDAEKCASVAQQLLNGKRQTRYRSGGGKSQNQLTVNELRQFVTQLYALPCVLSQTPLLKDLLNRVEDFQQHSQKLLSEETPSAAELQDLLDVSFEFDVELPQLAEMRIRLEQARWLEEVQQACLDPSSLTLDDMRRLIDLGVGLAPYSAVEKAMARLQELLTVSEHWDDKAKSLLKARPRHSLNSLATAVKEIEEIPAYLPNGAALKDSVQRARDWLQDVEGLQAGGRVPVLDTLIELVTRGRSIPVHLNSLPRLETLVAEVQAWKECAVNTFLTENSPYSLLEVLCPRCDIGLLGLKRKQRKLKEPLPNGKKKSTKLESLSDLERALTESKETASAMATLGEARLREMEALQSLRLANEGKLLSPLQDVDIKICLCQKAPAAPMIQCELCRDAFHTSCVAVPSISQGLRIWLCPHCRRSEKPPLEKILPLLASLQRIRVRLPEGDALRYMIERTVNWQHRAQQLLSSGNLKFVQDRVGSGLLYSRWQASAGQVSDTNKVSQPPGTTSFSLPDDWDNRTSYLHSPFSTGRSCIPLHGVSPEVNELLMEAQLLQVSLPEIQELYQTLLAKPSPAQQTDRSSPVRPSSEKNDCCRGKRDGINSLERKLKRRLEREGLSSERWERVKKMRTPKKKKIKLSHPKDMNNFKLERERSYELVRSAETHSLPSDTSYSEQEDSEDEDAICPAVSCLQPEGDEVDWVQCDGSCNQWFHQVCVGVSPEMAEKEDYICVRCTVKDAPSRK
# Method in brief: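 KDM5BDeltaAP (200nM final) preincubated 10 min with compound, then 12.5uM H3K4Me3, 25uM a-ketoglutarate, ascorbate, Fe(II), NAD+ and FDH added; 50mM HEPES pH 7.5, 0.01% Tween-20. NADH fluorescence (340/450 nm) change over 30 min, room temperature.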
smiles,measurement,setting,value
Nc1ccc(C(=O)Nc2cccc(-c3nc(N4CCOCC4)c4oc5ncccc5c4n3)c2)cn1,Potency,[1],inactive
CC(C)(N)c1ccc(-c2nc3ccccc3nc2-c2ccccc2)cc1,Potency,[2],inactive
same,Potency,[1],inactive
CCOc1cc2c(c(F)c1OCC)C(=N)N(CC(=O)c1cc(N3CCOCC3)c(OC)c(C(C)(C)C)c1)C2,Potency,[2],inactive
same,Potency,[1],inactive
Nc1ccn(C2CO[C@H](CO)O2)c(=O)n1 (stereo partly drawn),Potency,[2],inactive
same,Potency,[1],inactive
Oc1cc(-c2nc(-c3ccccc3)[nH]c2-c2ccncc2)ccc1Cl,Potency,[1],inactive
Oc1ccc([C@@H]2Oc3ccc(O)cc3[C@@H]3CCC[C@@H]32)cc1,Potency,[1],inactive
c1cc(N[C@@H]2CCNC2)nc(-c2cnc3ccc(-c4cn[nH]c4)cn23)c1,Potency,[1],inactive
same,outcome,[3],inactive
same,Potency,[4],inactive
same,Potency,[5],inactive
C=C(C)[C@@H]1CC[C@]2(C(=O)O)CC[C@]3(C)[C@H](CC[C@@H]4[C@@]5(C)CC[C@H](O)C(C)(C)[C@@H]5CC[C@]43C)[C@@H]12,Potency,[1],6.21 µM (active)
CN1CCc2c(c3ccccc3n2Cc2ccc(C(=O)NO)cc2)C1,Potency,[2],inactive
same,Potency,[1],inactive
CC(O)(C#Cc1ccc2c(c1)N(c1nc(N)ncc1Cl)CC2)c1nccs1 (stereo not drawn),Potency,[1],inactive
COc1cc(CCc2cc(NC(=O)c3ccc(N4C[C@@H](C)N[C@@H](C)C4)cc3)n[nH]2)cc(OC)c1,Potency,[2],inactive
same,Potency,[1],inactive
c1cncc(CN2CCC(n3ncc4c(N5CCOCC5)nc(-c5ccc6[nH]ccc6c5)nc43)CC2)c1,Potency,[2],inactive
same,Potency,[1],inactive
Cc1coc2c1C(=O)C(=O)c1c-2ccc2c(C)cccc12,Potency,[2],35.5 µM (active)
same,Potency,[1],25.1 µM (active)
Cc1cncc2cccc(S(=O)(=O)N3CCCN(C(=O)CN)C[C@@H]3C)c12,Potency,[2],inactive
same,Potency,[1],inactive
N#Cc1c(C2CCNCC2)cc(-c2c(O)cccc2OCC2CC2)nc1N,Potency,[2],inactive
same,Potency,[1],inactive
CC(C)n1cnc2c(NCCc3ccc(O)cc3)nc(-c3csc4ccccc34)nc21,Potency,[1],inactive
CNC(=O)c1cccc(-c2ccc3c(N4CCOC[C@H]4C)nc(N4CCOC[C@H]4C)nc3n2)c1,outcome,[3],inactive
same,Potency,[4],inactive
N[C@H]1CN(c2c(F)cc3c(=O)c(C(=O)O)cn(C4C[C@@H]4F)c3c2Cl)CC12CC2 (stereo partly drawn),Potency,[2],inactive
same,Potency,[1],inactive
CCc1nc(-c2cccc(C)c2)c(-c2ccnc(NC(=O)c3ccccc3)c2)s1,Potency,[2],inactive
same,Potency,[1],inactive
CC1=C(C(=O)Nc2cc3cn[nH]c3cc2F)C(c2ccc(Cl)cc2F)N=C(c2ccnc(Cl)c2)N1 (stereo not drawn),Potency,[2],inactive
same,Potency,[1],inactive
CN[C@@H]1C[C@H]2O[C@@](C)([C@H]1OC)n1c3ccccc3c3c4c(c5c6ccccc6n2c5c31)C(=O)N[C@H]4O,Potency,[4],10.4 µM (active)
FC(F)(F)c1ccc(Nc2nc3ccc(Oc4ccnc(-c5ncc(C(F)(F)F)[nH]5)c4)cc3[nH]2)cc1,Potency,[1],inactive
CN(C)CC(=O)N1CCC(c2ccc(NC(=O)c3ncc(C#N)[nH]3)c(C3=CCCCC3)c2)CC1,Potency,[1],inactive
same,Potency,[5],inactive
C[C@H]1COc2c(N3CCN(C)CC3)c(F)cc3c(=O)c(C(=O)O)cn1c23,outcome,[3],inactive
same,Potency,[4],inactive
same,Potency,[5],inactive
COc1ccc2cc([S+]([O-])Cc3ncc(C)c(OC)c3C)nc2c1,outcome,[6],inactive
CN[C@H](CC(C)C)C(=O)N[C@H]1C(=O)N[C@@H](CC(N)=O)C(=O)N[C@@H]2C(=O)N[C@H]3C(=O)N[C@H](C(=O)N[C@H](C(=O)O)c4cc(O)cc(O)c4-c4cc3ccc4O)[C@H](O)c3ccc(c(Cl)c3)Oc3cc2cc(c3O[C@@H]2O[C@H](CO)[C@@H](O)[C@H](O)[C@@H]2O[C@H]2C[C@](C)(N)[C@H](O)[C@H](C)O2)Oc2ccc(cc2Cl)[C@H]1O,outcome,[6],inactive
O=c1[nH]c(=O)n([C@H]2C[C@@H](O)[C@@H](CO)O2)cc1C=CBr,outcome,[6],inactive
CS(=O)(=O)N1CCc2c(-c3cnc(N)nc3)nc(N3CCOCC3)nc21,Potency,[2],inactive
same,Potency,[1],inactive
